Screening data: PubChem BioAssay, National Center for Advancing Translational Sciences (NCATS)
TSHR antag: Antagonists of the Thyroid Stimulating Hormone Receptor: HTS campaign. AID 504810, 2011. TSHR-expressing cells, TSH-stimulated cAMP HTRF, 2 h; active compounds read low. activity change, negative = inhibition, % at 11.5 µM. 0.2% of 330,000 active;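 active = activity change below a set negative limit, meaning inhibition stronger than a set level, cut at about -70% in these data; inconclusive = activity change between two set negative limits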; also: % is scaled to controls: 0 for no effect and ±100 for the full control effect
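Antagonism was scored as loss of TSH-driven cAMP in TSHR cells, stimulated with 4nM TSH (EC80) for 2 hours at 37 deg C and detected by homogeneous HTRF competition immunoassay.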
NPSR antagonist: qHTS Assay for Antagonists of the Neuropeptide S Receptor: cAMP Signal Transduction; CHO-NPSR cells, cAMP TR-FRET, antagonist mode; Potency, µM (series often up to 38.3 µM), inactives show at the highest dose activity change, negative = inhibition, most hits filed as inhibitors; 1% of 220,000 active; also: potency is read from the fitted curve at half-maximal effect; % is scaled to controls: 0 for no effect and ±100 for the full control effect; nearly all actives have a fitted effect of over 50% in size
RXFP1 ag: qHTS Assay for Agonists of the Relaxin Receptor RXFP1 | HEK293T-RXFP1 cAMP TR-FRET, 30 min; response scale: percent of porcine relaxin response, buffer zero | 0.3% of 370,000 active | Potency, µM (highest dose often 57.5 µM), for inactives: at the top dose activation, hits mostly activators | AID 2676, 2010; also: potency is read from the fitted curve at half-maximal effect; % is scaled to controls: 0 for no effect and ±100 for the full control effect; nearly all actives have a fitted effect of over 60% in size
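Agonist response is measured as cAMP accumulation in an RXFP1-transfected HEK293T line under PDE4 inhibition. Values are scaled between buffer-only and 29 nM porcine relaxin, and EC50s come from standard Hill equation fits.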
PTHR1 agonist: qHTS for PTHR1 Agonists: Primary Screen | HEK293 GP2 PTHR1 cells, GloSensor cAMP luminescence, 1 h | Potency, µM (titrated, usually from 115 µM), inactives show top-dose activation, actives largely listed as activators | 0.075% of 410,000 active | AID 743266, 2014; also: potency is read from the fitted curve at half-maximal effect; nearly all actives have a fitted effect of over 55% in size
Target sequence (Q03431 whole entry, looked up): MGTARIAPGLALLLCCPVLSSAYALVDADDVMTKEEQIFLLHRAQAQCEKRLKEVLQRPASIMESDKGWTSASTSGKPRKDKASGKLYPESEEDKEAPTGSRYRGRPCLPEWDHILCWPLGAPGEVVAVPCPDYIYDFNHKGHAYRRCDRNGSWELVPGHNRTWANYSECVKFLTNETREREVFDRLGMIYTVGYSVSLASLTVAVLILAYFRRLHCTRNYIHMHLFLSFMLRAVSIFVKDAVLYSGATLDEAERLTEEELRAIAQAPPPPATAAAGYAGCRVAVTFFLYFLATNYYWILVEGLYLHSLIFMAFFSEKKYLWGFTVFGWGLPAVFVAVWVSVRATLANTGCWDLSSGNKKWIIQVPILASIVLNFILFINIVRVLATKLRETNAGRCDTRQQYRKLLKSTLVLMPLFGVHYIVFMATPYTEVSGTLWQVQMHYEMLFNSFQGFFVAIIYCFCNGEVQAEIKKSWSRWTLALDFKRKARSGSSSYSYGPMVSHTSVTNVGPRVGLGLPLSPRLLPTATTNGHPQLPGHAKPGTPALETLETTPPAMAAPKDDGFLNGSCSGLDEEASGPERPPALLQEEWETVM
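HEK-293-derived GP2 cells expressing PTHR1 and a GloSensor cAMP reporter, 3,000/well, plated overnight, given luciferin plus IBMX (each 0.5 mM as added) for 1 h at 37 °C, then compound for 1 h at 37 °C. Luminescence was read after 15 min at room temperature.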
HEK293 tox: qHTS of GLP-1 Receptor Inverse Agonists: Cytotox Screen; HEK293 cAMP-luciferase reporter cells, luminescence, 24 h; Potency, µM (doses to about 38.3 µM), for inactives: top-dose activity change, negative = inhibition, usual class: inhibitors; 0.13% of 410,000 active; AID 624418, 2012;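 also: loss of luciferase light is scored as toxicity; potency is read from the fitted curve at half-maximal effect; % is scaled to controls: 0 for no effect and ±100 for the full control effect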
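Cells in DMEM/10% Nu serum/1% pen-strep, 1536-well format. Pre-incubated 12 h, dosed with 23 nL compound, incubated a further 24 h. Luciferase detection, 12 min at room temp, luminescence.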
RXFP1 antagonist: qHTS Assay for Antagonists of the Relaxin Receptor RXFP1 | Relaxin receptor 1 (Homo sapiens), Q9HBX9 | HEK293-RXFP1, relaxin-stimulated cAMP HTRF, 30 min; active compounds read low | activity change, negative = inhibition, % at 57.5 µM | 0.59% of 350,000 active | AID 1259400, 2018;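 active = activity change of -60% or lower, but not beyond a set lower limit; inconclusive = change between -60% and -40%, or beyond the set limit; inactive = change above -40%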; also: % is scaled to controls: 0 for no effect and ±100 for the full control effect
* hit, by the source's call; i = inactive; ? = inconclusive; . = no result shown; [ ] = dose if it differs, or a comment. The entries come from a sample that favours hits as a whole. Unless noted, calls follow the shape of the dose curve; as a rule, active = well fitted curve in the direction sought with a large enough effect; inconclusive = small, poorly fitted or top-dose-only effect, or another doubt; inactive = no such curve, though single readings can be large; an effect the other way counts as inactive or inconclusive.

SMILES	TSHR antag	NPSR antagonist	RXFP1 ag	PTHR1 agonist	HEK293 tox	RXFP1 antagonist
CCCCn1c(/C=N/Nc2nc3ccccc3[nH]2)nc2ccccc21	-11	13µM*	1%	i	14%	-4
COc1ccc(C2C3C=CCC(c4cccc(-c5ccc(C)cc5)c4)C3C(=O)N2Cc2ccccc2)cc1Cl (stereo not drawn)	3	10µM*	0%	-30%	2%	.
C=CS(=O)(=O)c1ccc(Oc2ccc(S(=O)(=O)C=C)cc2)cc1	-89*	-39%	1%	-36%	?	-29
O=C(COC(=O)c1ccc(NS(=O)(=O)c2cccs2)cc1)Nc1nc2c(F)c(F)c(F)cc2s1	-19	-14%	3%	-22%	-7%	-62*
CC(C)Oc1ccc(C(=O)NC2CCCCC2)cc1	-10	-16%[46.1 µM]	0%	-22%	5%	-7
CCOC(=O)N1CCN(c2cc(NCCC(=O)O)c3c4c(onc24)-c2ccccc2C3=O)CC1	-25	10µM*	-7%	i	?	?
CC1CCC(NC(=O)c2ccc(CS(=O)(=O)c3c(Cl)cccc3Cl)o2)CC1 (stereo not drawn)	.	.	0%	-33%	-9%	.
CCN(CC)CCNc1cccc2sc3ccccc3c(=O)c12	.	.	.	-3%	3%	8
NC1(c2ccc(-c3nc4ccn5c(=O)[nH]nc5c4cc3-c3ccccc3)cc2)CCC1	.	.	.	.	.	-62*
O=c1[nH]c(/C(Cl)=C/c2cc(Cl)ccc2O)nc2cc(Cl)ccc12	-16	-13%	3%	-18%	7%	.
CCCCCOP(=O)(OCCCCC)C1(NS(=O)(=O)c2ccccc2)C=CC(=O)c2ccccc21 (stereo not drawn)	11	10µM*	1%	-12%[57.5 µM]	?	-8
Cc1cc(F)ccc1NC(=O)CN1C(=O)CCc2cc(S(=O)(=O)N3CCOCC3)ccc21	.	.	2%	i	-1%	.
O=S(=O)(c1ccccc1)c1nc(-c2ccc(Cl)cc2Cl)oc1N1CCCCCC1	.	.	10%	i	16%	-10
CCc1nc2ccc(C(=O)NCCc3ccccn3)cn2c1N(CC)CCOC	.	.	.	-20%	-4%	.
O=C(/C=C/c1ccc([N+](=O)[O-])cc1)c1ccco1	2	.	1%	-36%	3%	-3
COc1cc(NC(=S)NC(=O)c2ccco2)ccc1NC(=O)C(C)C	5	6%	2%	i	1%	0
O=C(CN1C(=O)c2ccccc2S1(=O)=O)N1CCN(c2ccccc2F)CC1	10	-3%[46.1 µM]	0%	-31%	-11%	-3
O=C(O)COc1ccc2nsnc2c1Cl	-2	13µM*	8%	?	68%	.
O=C(CC(=O)c1ccccc1)Nc1ccccc1C(F)(F)F	-7	.	-1%	-25%	-1%	1
CCOC(=O)N1CCC(N2C(=O)c3ccccc3C2Nc2ccc(S(=O)(=O)N3CCCCC3)cc2)CC1 (stereo not drawn)	-2	10µM*	0%	.	.	.
O=C(Nc1cccc(Cl)c1)Nc1nnc(-c2ccncc2)s1	-73*	-25%	1%	-25%	-30%	-5
CC(C)(C)c1nnc(NS(=O)(=O)c2ccc(N)cc2)s1	.	.	.	.	.	8
O=C(Nc1cccc(C(F)(F)F)c1)c1ccc2nc(-c3ccco3)c(-c3ccco3)nc2c1	-16	3%[46.1 µM]	-3%	i	?	-97*
CC(=O)C1=C(C)NC(SCC(=O)c2cc(Cl)ccc2Cl)=C(C#N)C1c1ccco1 (stereo not drawn)	-14	10µM*	1%	24%[57.5 µM]	25%	9
S=C(Nc1ccc2nsnc2c1)NC1CCCCC1	32	-50%	7%	-21%	15%	-22
SMILES	TSHR antag	NPSR antagonist	RXFP1 ag	PTHR1 agonist	HEK293 tox	RXFP1 antagonist
CC(=O)Nc1ccc(N2CCOCC2)c(S(=O)(=O)Nc2ccccc2Cl)c1	.	.	.	i	-11%	3
NS(=O)(=O)c1ccc(NC(=O)CSc2ncnc3ccccc23)cc1	-4	-51%	?	-48%	-10%	-6
CN(C)c1ccc(N=Cc2ccco2)cc1	-74*	7.9µM*	-6%	-21%	-18%	?
CC(C)CS(=O)(=O)c1oc(-c2ccc(F)cc2)nc1S(=O)(=O)c1ccccc1	.	.	4%	-93%	?	-82*
COc1ccc(CN2C(=O)c3cccnc3C2=O)cc1S(=O)(=O)N1CCOc2ccc(Cl)cc21	13	.	12%	i	0%	11
CCOC(=O)c1c(CSc2ccsc2)n(C)c2cc(Br)c(O)c(CN(C)C)c12	-1	13µM*	6%	-26%	-22%	-12
COc1ccc(CN2C(=O)c3cccnc3C2=O)cc1S(=O)(=O)NC1CCCCC1C (stereo not drawn)	20	.	25µM*	i	-20%	8
COc1ccc(-n2c(-c3ccc(C)cc3)cc3c2CC(C)(C)CC3=O)c(OC)c1	.	.	4%	-26%	-10%	-62*
COc1ccc2c(c1)c1nc3ccccc3nc1n2CCn1c(=O)oc2ccccc21	24	-23%[46.1 µM]	3%	0.4µM*	3%	1
Cc1ccc(CSc2nc3ccncc3n2CC(=O)Nc2cc(C)cc(C)c2)cc1	-17	3.2µM*	23%	-17%	-26%	3
CC(=O)C[C@H]1[C@H](O[C@H]2[C@H](OC(C)C(=O)N[C@@H](C)C(=O)N[C@H](CCC(=O)N[C@@H](CCCCN)C(=O)N[C@H](C)C(=O)O)C(N)=O)[C@@H](NC(=O)O)C(O)O[C@@H]2CO)O[C@H](CO)[C@@H](O)[C@@H]1O (stereo partly drawn)	.	.	.	.	.	19
CCN(CC)C(=O)Cn1c(=O)n(Cc2ccc(F)cc2)c(=O)c2sccc21	15	.	0%	-20%	2%	-17
O=C(NC1CCCCC1)C(c1ccc2ncccc2c1)N(Cc1ccc(F)cc1)C(=O)c1ccc2c(c1)OCCO2 (stereo not drawn)	-1	13µM*	-3%	-8%	?	17
Cn1c(/C=C/c2ccccc2)nc2ccccc21	0	58%	6%	-94%	-16%	-4
